High-throughput results (PubChem)
KLF5 inhibitor: KLF5 expression inhibitors, primary screen, DLD-1 cells, luminescence; DLD-1 KLF5 promoter-luciferase reporter; inhibition, % at 5 µM; 290,000 tested, 0.23% active; AID 1700, 2009;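 active means inhibition above a per-plate limit of that plate's mean compound inhibition plus 3 SD, cut at about 60% in these data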;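 further: higher means less KLF5 promoter-driven luciferase light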
Ba/F3 V617F tox: reduced viability of JAK2V617F-dependent Ba/F3 cells, primary screen, JAK2V617F inhibitor project, cell-based, Ba/F3 EpoR-JAK2V617F, luminescence | ATP luminescence | inhibition, % at 5.6 µM | 220,000 tested, 1.1% active | AID 1446, 2008;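 active means inhibition above the campaign mean plus 3 SD over all tested compounds, cut at about 24% in these data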;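 further: cytokine-independent growth of Ba/F3 cells driven by EpoR plus mutant JAK2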
aSyn 5UTR inh: MLPCN primary screen, SNCA 5' untranslated region; alpha-synuclein 5'UTR reporter, inhibitor activity; inhibition, % (tested at 7.5 µM); 300,000 tested, 0.82% active; AID 1813, 2009; in the data active means inhibition above about 60%;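 further: H4 neuroglioblastoma cells stably carrying SNCA 5'UTR luciferase fusion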
IEC-6 cytotox: cytotoxicity in IEC-6 intestinal epithelial cells, primary screen, cytotoxicity control for KLF5 inhibitor project, cell-based, luminescence; IEC-6 cytotoxicity, luminescence viability; inhibition, % at 5 µM; 290,000 tested, 0.78% active; AID 1825, 2009; in the data active means inhibition above about 22%
APP 5UTR inh: inhibitors of APP translation via 5'UTR reporter, primary screen, APP 5'UTR luciferase, SH-SY5Y cells | SH-SY5Y APP 5'UTR-luciferase reporter, luminescence | 190,000 tested, 0.82% active | AID 1285, 2008 | inhibition, % at 2 µM;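 active means inhibition above a set limit, derived from the sample mean plus 3 SD, cut at about 45% in these data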
BaF3 tox: parental Ba/F3 cell viability inhibition, counter-screen for JAK2V617F inhibitor project, murine pro-B, CellTiter-Glo luminescence. 220,000 tested, 1.1% active. AID 1486, 2009. inhibition, % at 5.6 µM. CellTiter-Glo ATP luminescence;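 active means inhibition above a per-campaign cutoff, the mean inhibition of all tested compounds plus 3 SD, cut at about 27% in these data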
Of the large screens only hits and unclear results are named; the others gave an inactive call. An excerpt weighted towards active compounds, which were near 2.1% of everything screened.

COc1ccc(CNC(=O)CSc2nnc(-c3cccnc3)n2N)cc1	BaF3 tox 81.9
CCN1CCN(Cc2ccc(NC(=O)Nc3ccccc3Cl)cc2)CC1	none
CC(=O)N1CCN(c2ncnc3ccccc23)CC1	none (no result: Ba/F3 V617F tox, APP 5UTR inh, BaF3 tox)
O=C(Nc1ccc(S(=O)(=O)Nc2ncccn2)cc1)c1cccc(S(=O)(=O)N2CCCC2)c1	none (no result: APP 5UTR inh)
Cc1ccc(CNC(=O)C2CCC(=O)N2C(C)C)cc1 (stereo unspecified)	none (no result: Ba/F3 V617F tox, APP 5UTR inh, BaF3 tox)
Cc1cc(C(=O)Nc2ccc3c(c2)CCC3)c2ccccc2n1	none
O=C(NC1CCCCC1)C(=O)c1c[nH]c2ccccc12	none (no result: Ba/F3 V617F tox, APP 5UTR inh, BaF3 tox)
Cc1cc(C)n(CCNc2nc3nonc3nc2N2CCCCC2)n1	none
Cn1c(Cc2ccccc2)[n+](C)c2ccccc21	Ba/F3 V617F tox 66.6, BaF3 tox 68.9
CCOC(=O)c1csc(NC(=O)c2ccc3c(c2)OCCO3)n1	none (no result: Ba/F3 V617F tox, APP 5UTR inh, BaF3 tox)
CCN(CC)S(=O)(=O)c1cccc(C(=O)N/N=C/c2cccc(O)c2O)c1	aSyn 5UTR inh 66, APP 5UTR inh 50
CC(C)(C)NC(=O)C1CC(=O)N(CCc2ccc(F)cc2)C1 (stereo unspecified)	none (no result: Ba/F3 V617F tox, APP 5UTR inh, BaF3 tox)
CC1CCCC(C)N1C(=O)COc1ccc(F)cc1 (stereo unspecified)	none
O=S(=O)(NCc1ccncc1)c1ccc(Br)s1	Ba/F3 V617F tox 47, BaF3 tox 62
CC1(C)C(=O)NC(=O)N1Cc1ccccc1	none (no result: KLF5 inhibitor, Ba/F3 V617F tox, IEC-6 cytotox, APP 5UTR inh, BaF3 tox)
Cc1cc(-c2ccc([N+](=O)[O-])cc2)nc2ccccc12	none
Cc1ccc(C)c(S(=O)(=O)N2CCN(Cc3ccc(O)c4ncccc34)CC2)c1	aSyn 5UTR inh 74, APP 5UTR inh 56
c1ccc(CCNc2ncnc3ccccc23)cc1	Ba/F3 V617F tox 65, BaF3 tox 68
Cc1cccc(C)c1NC(=O)C1CCCN1S(=O)(=O)c1ccc2c(c1)n(C)c(=O)c(=O)n2C (stereo unspecified)	none (no result: Ba/F3 V617F tox, APP 5UTR inh, BaF3 tox)
CC1CCCCC1NS(=O)(=O)c1ccc(S(=O)(=O)NCc2ccncc2)cc1 (stereo unspecified)	Ba/F3 V617F tox 41.7, BaF3 tox 46.8
CCN(c1ccccc1)S(=O)(=O)c1ccc(C(=O)Nc2nnc(C3CC3)o2)cc1	aSyn 5UTR inh 71
C=CCOc1ccc2ccccc2c1CNn1cn[nH]c1=S	none (no result: Ba/F3 V617F tox, APP 5UTR inh, BaF3 tox)
CCOC(=O)CNC(=O)CSc1nnc(NC(=O)c2ccc(C)cc2)s1	aSyn 5UTR inh 74
CN(C)CCCNC(=S)NCC(c1ccc(Cl)cc1Cl)c1c[nH]c2ccccc12 (stereo unspecified)	aSyn 5UTR inh 111 (no result: Ba/F3 V617F tox, APP 5UTR inh, BaF3 tox)
Cc1ccccc1S(=O)(=O)Cc1ccc(C(=O)N2CC(C)CC(C)C2)o1 (stereo unspecified)	none
Cc1cccc(NC2=C/C(=N/S(=O)(=O)c3cccs3)c3ccccc3C2=O)c1	none (no result: aSyn 5UTR inh)
CCc1cc(=O)oc2cc3occ(C)c3cc12	none
COc1cccc(/C=C2\CCCCC2=O)c1	none (no result: Ba/F3 V617F tox, APP 5UTR inh, BaF3 tox)
COc1ccc(C(=O)c2cc([N+](=O)[O-])ccc2N2CCN(C)CC2)cc1	Ba/F3 V617F tox 73.6, IEC-6 cytotox 74.1, APP 5UTR inh 64.6, BaF3 tox 84.8
CCOCCCNC(=O)N1CCOCC1	none
O=C(Sc1cccc2cccnc12)c1ccc(F)cc1	Ba/F3 V617F tox 43, IEC-6 cytotox 87, APP 5UTR inh 71, BaF3 tox 41 (no result: aSyn 5UTR inh)
CCOc1cc(/C=N/NC(N)=S)cc(Br)c1OCc1ccccc1C	BaF3 tox 27.5
COc1cccc(CN2CC(C(=O)NCCC3=CCCCC3)CCC2=O)c1 (stereo unspecified)	none (no result: Ba/F3 V617F tox, APP 5UTR inh, BaF3 tox)
OCCN(CCO)CC(O)COc1ccc(C23CC4CC(CC(C4)C2)C3)cc1 (stereo unspecified)	aSyn 5UTR inh 76, APP 5UTR inh 53
CCCCCCCOC(=O)C[N+](C)(C)CCOC1CC2CCC1(C)C2(C)C (stereo unspecified)	Ba/F3 V617F tox 101, BaF3 tox 85
COc1ccccc1NC(=O)C(C/C=C(\C)Cl)C(C)=O (stereo unspecified)	none
O=C1COc2ccc(C(=O)COC(=O)/C=C/c3ccc(Br)o3)cc2N1	none (no result: KLF5 inhibitor, Ba/F3 V617F tox, IEC-6 cytotox, APP 5UTR inh, BaF3 tox)
CCOC(=O)c1sc(Nc2nc(C)cc(C)n2)nc1C	aSyn 5UTR inh 84 (no result: APP 5UTR inh)
CN(C)c1ccc(/C=C2\SC(N3CCCCC3)=NC2=O)cc1	none (no result: Ba/F3 V617F tox, APP 5UTR inh, BaF3 tox)
Cc1sc(N/N=C/c2cc([N+](=O)[O-])ccc2O)nc1-c1ccccc1	APP 5UTR inh 50
CCN(c1ccc(OC)cc1)S(=O)(=O)c1csc(C(=O)N2CCCC2)c1	none (no result: Ba/F3 V617F tox, APP 5UTR inh, BaF3 tox)
CCc1ccc(S(=O)(=O)/N=C2\C=C(Nc3cccc(C(=O)O)c3)C(=O)c3ccccc32)cc1	none (no result: Ba/F3 V617F tox, APP 5UTR inh, BaF3 tox)
CCCc1n(CC(O)COCC2CC=CCC2)c2ccccc2[n+]1C (stereo unspecified)	Ba/F3 V617F tox 33.0, BaF3 tox 65.9
Cc1ccc(-c2cc(C(=O)N/N=C/c3c(C)nn(-c4ccccc4)c3C)[nH]n2)cc1	aSyn 5UTR inh 66, APP 5UTR inh 95
COc1ccc(/C=C2\CCOC2=O)cc1	none
O=[N+]([O-])c1cc(-c2ncccn2)c([N+](=O)[O-])s1	APP 5UTR inh 76.1
OCCNc1cnc2ccccc2n1	APP 5UTR inh 49
O=C(CCCCCn1nnc2ccccc2c1=O)Nc1ccccc1F	none (no result: Ba/F3 V617F tox, APP 5UTR inh, BaF3 tox)
CCOC(=O)c1[nH]c(C)c(CN(C(C)=O)c2ccc(OCC)cc2)c1C	IEC-6 cytotox 32
O=C(c1ccc([N+](=O)[O-])o1)N1CCc2ccccc2C1	none (no result: APP 5UTR inh)
NC(=O)c1ccc(N=Nc2c(-c3ccccc3)[nH]n(-c3ccccc3)c2=O)cc1	APP 5UTR inh 69
CN(C)c1ccc(-n2cccc2/C=C/[N+](=O)[O-])cc1	none
COc1cc(/C=N/NC(=O)c2c(-c3c(Cl)cccc3Cl)noc2C)ccc1OCC(N)=O	none (no result: Ba/F3 V617F tox, APP 5UTR inh, BaF3 tox)
CCCCC(=O)Nc1ccc(C(=O)N2CCC(C(=O)OCC)CC2)cc1	BaF3 tox 38
CC1(C)Cc2c(cnn2-c2ccc(F)cc2)C(NC(=O)CCN2CCCCC2=O)C1 (stereo unspecified)	none (no result: Ba/F3 V617F tox, APP 5UTR inh, BaF3 tox)
COc1cc(C(=O)O/N=C(\N)Cc2ccc([N+](=O)[O-])cc2)cc(OC)c1OC	aSyn 5UTR inh 81 (no result: APP 5UTR inh)
O=C(CNc1cc(S(=O)(=O)N2CCOCC2)ccc1NCC1CCCO1)Nc1ccc(F)c(F)c1 (stereo unspecified)	none (no result: Ba/F3 V617F tox, APP 5UTR inh, BaF3 tox)
Cc1ccc(C(=O)Nc2nnc(SCC(=O)N3CCCc4ccccc43)s2)cc1	aSyn 5UTR inh 74
CCN1CCN(c2c(Cl)cccc2NC(=O)c2ccc([N+](=O)[O-])o2)CC1	aSyn 5UTR inh 79.2 (no result: Ba/F3 V617F tox, APP 5UTR inh, BaF3 tox)
